# Where “and” joins values, the source holds several entries; their conditions need not be identical. Identical values can stand only once. Records with an inconclusive call do not appear. Unmarked numbers belong to inactive results. Calls of active or inactive are those of the source. The call rests on the fitted dose curve; in most records, active means well fitted cell-killing curve with a large enough effect in the repeat runs; inconclusive means weak or mixed curves, or effect the other way; inactive means no such curve, though single readings can be large or run the other way.
# Experiment: qHTS assay for identifying genotoxic compounds that show differential cytotoxicity against isogenic chicken DT40 cell lines with known DNA damage response pathways - wild type cell line (AID 743012); further: nearly all actives have a fitted effect of over 60% in size
# Conditions: DT40 wild type chicken cells viability, CellTiter-Glo, 40 h; series mostly up to 68.4 µM; activity change, negative = cytotoxicity: at the top concentration
# Text: U.S. Tox21 Program National Center for Advancing Translational Sciences [NCATS] NIH Chemical Genomics Center [NCGC] U.S. Environmental Protection Agency [EPA] National Institutes of Environmental Health Sciences [NIEHS] National Toxicology Program [NTP] U.S. Food and Drug Administration [FDA] Tox21 Assay Overview: DNA repair pathways play a critical role in cellular homeostasis by repairing DNA damage induced by endogenous processes and xenobiotics. Isogenic chicken DT40 cell lines deficient in different DNA repair pathways can be used to identify genotoxic compounds and aid in characterizing the nature of the DNA damage induced. Two DNA repair-deficient cell lines with disrupted genes, Rad54/Ku70 or Rev3, were used to screen the Tox21 10K compound library. Possible genotoxicity was based on the presence of a significant increase in cytotoxicity in one or more of the DNA repair-deficient cell lines compared to that observed in the parental DNA repair-proficient cell line. CellTiter Glo viability assay (Promega, Madison, WI) was used to measure cell viability in these cells after compound treatment. This assay includes the data from the wild type cell line.
# Tox21 Assay Protocol Summary: 300 DT40 wild type cells in 5 uL/well were dispensed into white, solid-bottom 1536-well plates using a Multidrop Combi (ThermoFisher Scientific, Waltham, MA) dispenser. After the assay plates were incubated at 37 C/5% CO2 for approximately 0.5 hour, 23 nL of compounds dissolved in DMSO, positive controls or DMSO only was transferred into the assay plate by a pintool work station (Kalypsys, San Diego, CA). The assay plates were incubated at 37 C/5% CO2 for 40 hours. After 5 uL per well of CellTiter-Glo reagent was added into each well of the assay plates, the plates were incubated for 30 min at room temperature and the luminescence intensity of the plates was measured using a ViewLux (PerkinElmer, Shelton, CT) plate reader.
# On the % scale 0 is the no-effect control and ±100 the full control effect; potency means the concentration at half of the fitted maximal effect.
SMILES,Potency,"activity change, negative = cytotoxicity"
Oc1cc2ccccc2c2ccccc12,1.22 µM (active),
CC/C(=C(\c1ccc(O)cc1)c1ccc(OCCN(C)C)cc1)c1ccccc1,2.74 µM (active),
C[C@]12CCC(=O)C=C1CC[C@@H]1[C@@H]2[C@@H](O)C[C@@]2(C)[C@H]1CC[C@]2(O)C(=O)COC(=O)CCC(=O)O,26.6 µM (active),
CC(NN)c1ccccc1 (stereo not given),,0.611%
Cc1cc(C2CCCCC2)n(O)c(=O)c1,1.43 µM (active),
Oc1cccc(-c2c3nc(c(-c4cccc(O)c4)c4ccc([nH]4)c(-c4cccc(O)c4)c4nc(c(-c5cccc(O)c5)c5ccc2[nH]5)CC4)C=C3)c1,29.8 µM (active),
CSc1cnc(C)cn1,,4.85% [at 95 µM]
CSc1ccc(C(=O)c2[nH]c(=O)[nH]c2C)cc1,,14.6%
Cc1cc(CCN2CCN(c3nsc4ccccc34)CC2)cc2c1NC(=O)CC2(C)C,3.06 µM (active),
CN1CCN(CCC(=O)N2c3ccccc3Sc3ccc(C(F)(F)F)cc32)CC1,16.8 µM (active),
Nc1ccccc1O,7.59 µM (active),
COc1cc(-c2ccc(N=C=O)c(OC)c2)ccc1N=C=O,,19.1%
CCCC/C=C/CCCCO,,1.69%
C[C@H](CCC(=O)O)[C@H]1CC[C@H]2[C@@H]3CC[C@@H]4C[C@H](O)CC[C@]4(C)[C@H]3CC[C@]12C,inactive,
C[C@@H](NCCCc1cccc(C(F)(F)F)c1)c1cccc2ccccc12,5.31 µM (active),
CC[C@H]1O[C@]2(CC[C@@H]1C)C[C@@H]1C[C@@H](C/C=C(\C)C[C@@H](C)/C=C/C=C3\CO[C@@H]4[C@H](O)C(C)=C[C@@H](C(=O)O1)[C@]34O)O2,6.06 µM (active),
CCCCCCCCCCCCCCCCCC[N+](C)(C)C,2.74 µM (active),
O=[N+]([O-])c1ccccc1Nc1ccccc1,,-1.72%
N=C1C=CC(=C(c2ccc(N)cc2)c2ccc(N)cc2)C=C1,9.69 µM (active),
NC(=O)CC[C@@H]1NC(=O)[C@H](Cc2ccccc2)NC(=O)[C@H](Cc2ccc(O)cc2)NC(=O)CCSSC[C@@H](C(=O)N2CCC[C@H]2C(=O)N[C@@H](CCCN=C(N)N)C(=O)NCC(N)=O)NC(=O)[C@H](CC(N)=O)NC1=O,inactive,

SMILES,Potency,"activity change, negative = cytotoxicity"
CCC1=C[C@@H]2CN(C1)Cc1c([nH]c3ccccc13)[C@@](C(=O)OC)(c1cc3c(cc1OC)N(C)[C@H]1[C@@](O)(C(=O)OC)[C@H](OC(C)=O)[C@]4(CC)C=CCN5CC[C@]31[C@@H]54)C2,0.075 µM (active),
Nc1ccc2cc(S(=O)(=O)O)cc(O)c2c1N=Nc1ccccc1C(F)(F)F,,-22%
CCCCCCCC/C=C/CCCCCCCC1=NCCN1CCO,12.2 µM (active),
CC(=O)SC[C@@H](Cc1ccccc1)C(=O)NCC(=O)OCc1ccccc1,,0.123% [at 31.4 µM]
CC(C)(C)NC(=O)[C@@H]1C[C@@H]2CCCC[C@@H]2CN1C[C@@H](O)[C@H](Cc1ccccc1)NC(=O)[C@H](CC(N)=O)NC(=O)c1ccc2ccccc2n1,26.6 µM (active),
Cc1nc(-c2ccc3c(c2)CCN(CCC2CCC(NC(=O)/C=C/c4ccc(F)cc4)CC2)CC3)no1 (stereo not given),0.386 µM (active),
S=c1[nH]c2ccccc2s1,29.8 µM (active) and 61.1 µM (active),
CC(C)(C)C(=O)OCOC(=O)[C@@H]1N2C(=O)[C@@H](NC(=O)[C@H](N)c3ccccc3)[C@H]2SC1(C)C,,12.6% [at 31.4 µM]
Oc1ccc(Cl)cc1Sc1cc(Cl)ccc1O,10.6 µM (active) and 30.6 µM (active),
Cc1ccc2oc(CN(Cc3ccccc3)C(=O)Nc3c(F)cc(F)cc3F)c(-c3ccc(Cl)cc3)c2c1,18.7 µM (active),
Fc1ccc(C(c2ccc(F)cc2)N2CCN(C/C=C/c3ccccc3)CC2)cc1,10.6 µM (active),
CCCCCCCC[N+](CCCCCCCC)(CCCCCCCC)CCCCCCCC,2.43 µM (active),
O=C(OC[C@H]1O[C@@H](OC(=O)c2cc(O)c(O)c(OC(=O)c3cc(O)c(O)c(O)c3)c2)[C@H](OC(=O)c2cc(O)c(O)c(OC(=O)c3cc(O)c(O)c(O)c3)c2)[C@@H](OC(=O)c2cc(O)c(O)c(OC(=O)c3cc(O)c(O)c(O)c3)c2)[C@@H]1OC(=O)c1cc(O)c(O)c(OC(=O)c2cc(O)c(O)c(O)c2)c1)c1cc(O)c(O)c(OC(=O)c2cc(O)c(O)c(O)c2)c1,5.96 µM (active),
COc1c(C)c2c(c(O)c1C/C=C(\C)CCC(=O)O)C(=O)OC2,0.16 µM (active),
COc1cc(/C=C/C(=O)O[C@H]2CC[C@]34C[C@]35CC[C@]3(C)[C@@H]([C@H](C)CCC=C(C)C)CC[C@@]3(C)[C@@H]5CC[C@H]4C2(C)C)ccc1O,inactive,
CCOC(=O)/C=C(C)/C=C/C=C(C)/C=C/c1c(C)cc(OC)c(C)c1C,9.44 µM (active),
Clc1ccc2cc3ccccc3cc2c1,,3.84%
Cc1cccc2c1cc1ccc3cccc4ccc2c1c34,,-15.1% [at 95 µM]
CCCCCCC[N+](CC)(CC)CCCCc1ccc(Cl)cc1,1.01 µM (active),
CCN(CCC#N)c1ccc(N=Nc2c(Cl)cc([N+](=O)[O-])cc2Cl)cc1,13.7 µM (active),

# — PubChem BioAssay (Tox21)
